Cell viability data for 23 molecules are collected here from the supplement of paper PMC12669797.

Each structure is given as a SMILES string. Values joined by “and” are separate entries in the source; they are usually repeats but may differ in a detail not shown here. Identical values can stand only once. Counter-ions that a name gives are not always drawn. ± gives the standard deviation of the averaged measurements.

One assay relates to ES2. Description: cell viability relative to DMSO control (MTS) (fraction of DMSO control); higher = more viable cells / less growth inhibition. The conditions noted are these: 10 µM; 48 h. The procedure, abridged: (§1)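 Viability values are fractions of the vehicle-treated control. They come from an MTS assay run per the manufacturer's instructions on TOV-21G and ES2 clear cell carcinoma cells, seeded at 5000 cells per well in 96-well plates. Each compound of a 367-member […] library was added at 10 µM final after 24 h of growth, and the readout was taken after a further 48 h.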

A further assay deals with TOV-21G. The assay is described as above. The following applies: 10 µM; 48 h. The procedure, abridged: as §1

For `CC(C)(c1ccc(OCC2CO2)cc1)c1ccc(OCC2CO2)cc1` (stereo unspecified), the cell viability with ES2 turned out to be 0.975; in the assay with TOV-21G, 1.27.
In the case of `O=C1Nc2ccccc2C2(CCN(CCc3ccc(C(F)(F)F)cc3)CC2)O1`, the figures for the cell viability with ES2 and with TOV-21G were 0.915 and 1.12, respectively.
For `COc1ccc(C[C@H]2NC[C@H](O)[C@H]2OC(C)=O)cc1` [anisomycin], the cell viability in the assay with ES2 stood at 0.394; in the assay with TOV-21G, 0.372.
For the molecule `COC[C@H]1OC(=O)c2coc3c2[C@@]1(C)C1=C(C3=O)[C@@H]2CCC(=O)[C@@]2(C)C[C@H]1OC(C)=O` [Wortmannin], the figures for the cell viability with ES2 and in the assay on TOV-21G were 0.956 ± 0.059 and 0.6 ± 0.027, respectively.
With `O=C(O)c1nn(Cc2ccc(Cl)cc2Cl)c2ccccc12` [Lonidamine], the results for the cell viability with ES2 and in the assay on TOV-21G were 0.925 and 1.09, respectively.
As to `N=C(N)NN` [Aminoguanidine, HCl], the cell viability with ES2 worked out at 0.55; with TOV-21G, 0.337.
In the case of `C/C=C(/C)C(=O)O[C@H]1C(C)=C2[C@H]([C@@H]1OC(=O)CCCCCCC)[C@@](C)(OC(C)=O)C[C@H](OC(=O)CCC)[C@@]1(O)[C@H]2OC(=O)[C@@]1(C)O` [Thapsigargin], the cell viability in the assay on ES2 came out at 0.505; in the assay on TOV-21G it was 0.348.
As to `CC1=C2C[C@H]3[C@@H](CC=C4C[C@@H](O)CC[C@@]43C)[C@@H]2CC[C@]12O[C@@H]1C[C@H](C)CN[C@H]1[C@H]2C` [cyclopamine], the cell viability was determined as 0.92 in the assay on ES2 and 0.927 in the assay with TOV-21G.
The matching figures for `CO[C@@H]1C[C@@H](C[C@H]2CC[C@H](C)[C@H]([C@@H](C)C(=O)O)O2)O[C@]2(O[C@](C)([C@H]3CC[C@@](C)([C@@H]4O[C@@H]([C@H]5O[C@@](O)(CO)[C@H](C)C[C@@H]5C)C[C@@H]4C)O3)C[C@H]2C)[C@@H]1C` [Nigericin]: 0.437 and 0.344.
Take `C/C(O)=C(\C#N)C(=O)Nc1cc(Br)ccc1Br`: the cell viability in the assay on ES2 turned out to be 1.06 ± 0.013; with TOV-21G, 1.34 ± 0.19.
Take `C=C(C)[C@H]1Cc2c(ccc3c2O[C@@H]2COc4cc(OC)c(OC)cc4[C@@H]2C3=O)O1` [Rotenone]: the cell viability is 0.491 in the assay on ES2 and 0.666 with TOV-21G.
Turning to `C[C@@]1(CO)[C@H](O)CC[C@@]2(C)[C@H]1CC[C@H]1C[C@@H]3C[C@@]12CC[C@]3(O)CO` [Aphidicolin], the cell viability in the assay with ES2 came out at 0.419; with TOV-21G, 0.869.
`NC(=S)N/N=C\c1coc2ccccc2c1=O.[Cl][Cu][Cl]` [Akt Inhibitor XI]: the values for the cell viability with ES2 and in the assay with TOV-21G were 1.23 and 0.935, respectively.
For the molecule `O=C1NC(=O)c2c1c1c3ccccc3n3c1c1c2c2ccccc2n1[C@H]1CC[C@@H]3O1`, the cell viability in the assay on ES2 was 0.973 and 1.25; in the assay with TOV-21G, 1.01 and 1.24.
For the molecule `C[C@H]1CCC/C=C/[C@@H]2C[C@H](O)C[C@H]2[C@H](O)/C=C/C(=O)O1` [brefeldin A], the values for the cell viability with ES2 and in the assay with TOV-21G were 0.355 and 0.407, respectively.
Regarding `CCC1(c2ccc(N)cc2)CCC(=O)NC1=O` (stereo unspecified) [Aminoglutethimide], the cell viability worked out at 1.08 in the assay on ES2 and 0.918 with TOV-21G.
Regarding `CO/C1=C\C(C)=C\[C@@H](C)[C@@H](O)[C@@H](C)C/C(C)=C/C=C/[C@H](OC)[C@@H]([C@@H](C)[C@@H](O)[C@H](C)[C@@]2(O)C[C@@H](O)[C@H](C)[C@@H](C(C)C)O2)OC1=O` [Bafilomycin A1], the cell viability is 0.467 in the assay on ES2 and 0.395 in the assay with TOV-21G.
For `CN(N=O)c1cc(O)ccc1O` [Dephostatin], the cell viability is 1.14 with ES2 and 1.02 in the assay on TOV-21G.
For the molecule `C[C@@H]1C[C@@H]([C@H](O)CC2CC(=O)NC(=O)C2)C(=O)[C@@H](C)C1` [Cycloheximide], the results for the cell viability in the assay on ES2 and in the assay with TOV-21G were 0.547 and 0.373, respectively.
In the case of `C[C@]12CCC(=O)C(O)=C1CC[C@@H]1[C@@H]2CC[C@]2(C)C(=O)CC[C@@H]12` [Formestane], the cell viability came out at 1.11 in the assay with ES2 and 1.32 in the assay with TOV-21G.
For the molecule `CC[C@@]1(O)C(=O)OCc2c1cc1n(c2=O)Cc2cc3ccccc3nc2-1` [Camptothecin], the cell viability in the assay on ES2 was 0.527; in the assay with TOV-21G it was 0.267.
With `CC(C)[C@@H]1NC(=O)[C@H](C)OC(=O)[C@@H](C(C)C)NC(=O)[C@@H](C(C)C)OC(=O)[C@H](C(C)C)NC(=O)[C@H](C)OC(=O)[C@@H](C(C)C)NC(=O)[C@@H](C(C)C)OC(=O)[C@H](C(C)C)NC(=O)[C@H](C)OC(=O)[C@@H](C(C)C)NC(=O)[C@@H](C(C)C)OC1=O` [Valinomycin], the cell viability in the assay with ES2 is 0.482; with TOV-21G, 0.355.
The matching figures for `CN[C@@H]1C[C@H]2O[C@@](C)([C@@H]1OC)n1c3ccccc3c3c4c(c5c6ccccc6n2c5c31)C(=O)NC4` [Staurosporine]: 0.301 and 0.239.
